From PubChem
Many of the other results were omitted from the sample, so hits are more common in it than they were.
CHX counter: counter-screen for Shiga toxin inhibitors: cycloheximide protein synthesis inhibition. cell reporter, cycloheximide protein synthesis inhibition counterscreen. max response, %. 300,000 compounds, 12% hits. AID 2314; in the data active = max response mostly above about 13%, no sharp cut-off; inactive = mostly below about 14%; note: read at 38.3 µM for the half of the compounds with a filed dose; 0% is about no effect
TbPYK inhibitor: blocks Trypanosoma brucei pyruvate kinase | Q57TT1 | TbPYK enzyme, Kinase-Glo Plus ATP luminescence, 45 min | Potency, µM (top dose mostly 76.8 µM), for the others: at the top dose activity, negative = inhibition, hits mostly inhibitors | 410,000 compounds, 0.12% hits; note: potency is the fitted concentration of half-maximal effect; % is set by controls: 0 for no effect and ±100 for the full control effect; nearly all actives have a fitted effect of over 50% in size
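Enzyme and substrate buffer are dispensed first and compound is pin-transferred. ADP at 130 uM final then starts the reaction, which runs 45 min at room temperature. Detection reagent is added for 10 min before luminescence is imaged.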
Shiga toxin inh: Shiga toxin inhibition | Vero cells, Shiga toxin protein synthesis inhibition reporter | inhibition, % at 38.7 µM | 290,000 compounds, 9.2% hits | AID 2315; in the data active = inhibition mostly above about 28%, no sharp cut-off; inactive = mostly below about 43%; note: 0% is about no effect
LmPK inhibitor: blocks Leishmania mexicana pyruvate kinase activity | purified LmPK, Kinase-Glo ATP luminescence, 1 h | Potency, µM (titrated, usually from 57.5 µM), without a hit: top-dose activity change, negative = inhibition, hits mostly inhibitors | 290,000 compounds, 0.37% hits | Q27686; note: potency is the fitted concentration of half-maximal effect; % is set by controls: 0 for no effect and ±100 for the full control effect
Target sequence (Q27686 whole entry, looked up): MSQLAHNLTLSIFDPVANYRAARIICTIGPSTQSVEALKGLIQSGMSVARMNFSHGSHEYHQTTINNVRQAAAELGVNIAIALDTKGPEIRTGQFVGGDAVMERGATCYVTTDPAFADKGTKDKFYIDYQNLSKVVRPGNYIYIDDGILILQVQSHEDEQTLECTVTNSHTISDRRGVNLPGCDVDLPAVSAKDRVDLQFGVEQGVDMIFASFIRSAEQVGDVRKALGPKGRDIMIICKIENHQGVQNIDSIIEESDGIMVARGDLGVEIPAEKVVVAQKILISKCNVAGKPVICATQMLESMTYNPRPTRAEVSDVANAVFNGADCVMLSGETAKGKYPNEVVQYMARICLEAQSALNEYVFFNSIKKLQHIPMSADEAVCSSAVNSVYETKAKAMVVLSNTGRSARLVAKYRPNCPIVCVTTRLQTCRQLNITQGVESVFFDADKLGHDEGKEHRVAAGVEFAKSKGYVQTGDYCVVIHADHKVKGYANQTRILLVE
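Kinase-Glo luminescence read after 1 h RT reaction of 0.1 nM LmPK with 0.5 mM PEP and 0.1 mM ADP. Activity scaled between uninhibited and enzyme-free controls.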
RE007 growth inh: less growth of the S. pombe RE007 Vpr strain; S. pombe RE007 Vpr strain, BacTiter-Glo ATP luminescence, 24 h; Potency, µM (top dose mostly 92.2 µM), for the others: at the highest dose activity change, negative = less growth, actives largely listed as inhibitors; 360,000 compounds, 0.21% hits; active = well fitted falling curve with a large enough effect; note: potency is the fitted concentration of half-maximal effect; % is set by controls: 0 for no effect and ±100 for the full control effect; nearly all actives have a fitted effect of over 50% in size
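Fission yeast strain RE007, carrying one chromosomally integrated HIV-1 vpr copy, was seeded at OD 0.01 in PMG+AL medium with 23 nL pinned compound. After 24 h at 30 °C and 99% humidity, viability was read by BacTiter-Glo luminescence.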
Giardia FBPA inh: Giardia lamblia aldolase inhibition | A8B2U2 | purified Giardia FBPA | Potency, µM (highest dose often 59.6 µM), for inactives: at the top dose activity, negative = inhibition, most hits filed as inhibitors | 290,000 compounds, 0.71% hits | AID 2451; note: potency is the fitted concentration of half-maximal effect; % is set by controls: 0 for no effect and ±100 for the full control effect; nearly all actives have a fitted effect of over 55% in size
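40 nM FBPA preincubated 10 min at RT with compound (up to 57.5 uM final), then substrate plus GAPDH/TPI/NAD/arsenate coupling and diaphorase/resazurin added. Fluorescence read after 20 min at RT, 525/598 nm.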
* hit, by the source's call; [ ] = dose if it differs, or a comment. Unless noted, calls come from the whole dose curve; as a rule, active = well fitted curve in the direction sought with a large enough effect; inconclusive = small, poorly fitted or top-dose-only effect, or another doubt; inactive = no such curve, though single readings can be large; an effect the other way counts as inactive or inconclusive.

Screening O=C(NC1C2CC3CC(C2)CC1C3)c1ccc(Br)o1 (centres undefined) returned CHX counter 5, TbPYK inhibitor 3%, Shiga toxin inh -3, LmPK inhibitor -2%, RE007 growth inh 13% and Giardia FBPA inh 18%.
For Cc1ccc(/C=C(\C#N)C(=O)Nc2c(C)cccc2C)s1 the results were CHX counter -1, TbPYK inhibitor -12%, Shiga toxin inh -19, LmPK inhibitor 7%, RE007 growth inh 0% and Giardia FBPA inh 0%.
Screening CCOC(=O)N1CCN(CC(=O)c2ccc(O)c(C)c2O)CC1 returned CHX counter 31*, TbPYK inhibitor 5%, Shiga toxin inh 33, LmPK inhibitor -2%, RE007 growth inh -17% and Giardia FBPA inh 1%.
For CCSc1nnc(Nc2ccc(C)cc2)s1 the results were CHX counter 38*, TbPYK inhibitor inconclusive, Shiga toxin inh 124*, LmPK inhibitor -1% and RE007 growth inh -18%.
For COc1ccccc1/C=C/C(=O)OCC(=O)Nc1ccc2c(c1)OCCO2 the results were TbPYK inhibitor -3% and RE007 growth inh -8%.
For CCOc1ccc(OCc2ccc(C(=O)NCC3CCCO3)o2)cc1 (centres undefined) the results were CHX counter 21, TbPYK inhibitor -2%, Shiga toxin inh 30, LmPK inhibitor 6%, RE007 growth inh 6% and Giardia FBPA inh 2%.
`C/C(CC(=O)Nc1ccccn1)=N\NC(=O)c1ccccc1O` gave CHX counter 52*, TbPYK inhibitor 2%, Shiga toxin inh 68*, LmPK inhibitor -2%, RE007 growth inh -11% and Giardia FBPA inh -3%.
Oc1ccc(Cl)cc1N=Nc1ccccc1 was read as CHX counter 27*, TbPYK inhibitor 2%, Shiga toxin inh 37, LmPK inhibitor -3%, RE007 growth inh -17% and Giardia FBPA inh -9%.
For O=C1c2cccc3cccc(c23)C(=O)N1CC1CCN(CC(O)COc2ccc3ccccc3c2)CC1 (centres undefined) the results were CHX counter 72*, TbPYK inhibitor -4%, Shiga toxin inh 128*, LmPK inhibitor 2% and RE007 growth inh 9%.
O=C(COC(=O)c1cccnc1Nc1ccccc1F)NC1CC1 was read as CHX counter 14*, TbPYK inhibitor 7%, Shiga toxin inh 28, LmPK inhibitor -1%, RE007 growth inh 1% and Giardia FBPA inh 3%.
O=C(NCc1ccccn1)C1COc2ccccc2O1 (centres undefined) was read as CHX counter -2, TbPYK inhibitor -2%, Shiga toxin inh -9, LmPK inhibitor 1%, RE007 growth inh 0% and Giardia FBPA inh 0%.
`COc1cccc(/C(O)=C2/C(=O)C(=O)N(CCN(C)C)C2c2ccccn2)c1` (centres undefined) gave CHX counter 11, TbPYK inhibitor 1%, Shiga toxin inh 41, LmPK inhibitor -4%, RE007 growth inh -12% and Giardia FBPA inh -26%.
Screening CN(C)CCn1c(NC(=O)c2ccc(Cl)cc2)nc2ccccc21 returned CHX counter 38*, TbPYK inhibitor 0%, Shiga toxin inh 89*, LmPK inhibitor 5%, RE007 growth inh 16% and Giardia FBPA inh 0%.
For Cc1ccc(-c2nc3sc(CCNC(=O)c4ccc(F)c(F)c4)c(C)n3n2)cc1 the results were TbPYK inhibitor 5%.
For CCCC(=O)OCC(=O)Nc1ccc2c(c1)OCO2 the results were CHX counter 15*, TbPYK inhibitor -4%, Shiga toxin inh 29, LmPK inhibitor 8%, RE007 growth inh -14% and Giardia FBPA inh 0%.
For COc1ccc(-c2cn3nc(N4CCC(C(=O)Nc5cc(Cl)ccc5C)CC4)sc3n2)cc1 the results were TbPYK inhibitor -3%[15.4 µM].
